Granule exo inh – blocks lytic granule exocytosis; 0.66% of 360,000 active; inhibition, % at 10 µM; TALL-104 LAMP-1 surface exposure, flow cytometry; cells stimulated with thapsigargin and PMA;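 active = inhibition above about 55%, limit read from the data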
GRK2 aptamer HTS – inhibitors of human GRK2 displacing RNA aptamer | inhibition of aptamer binding, % at 10 µM | bead flow cytometry, FAM-aptamer displacement from GRK2 | 0.59% of 330,000 active | P25098 | AID 488847;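 active = inhibition of aptamer binding above 40%, roughly 3 SD of noise, on plates passing a quality check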;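 also: median bead fluorescence of bound FAM aptamer so fluorescent compounds give negative values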
Beta2AR agonist – agonists of human beta-2 adrenergic receptor inducing internalization | response, % (test concentration not listed) | Am2.2-beta2AR cells, FAP receptor internalization, flow cytometry | P07550 | 0.43% of 340,000 active | AID 504454;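 active = response above a set limit, near 3 SD of response in nonfluorescent compounds, cut at about 42% in these data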
NadD inh – blocks S. aureus nicotinate mononucleotide adenylyltransferase. purified NadD enzyme, colorimetric absorbance read-out. inhibition, % at 20 µM. 0.78% of 360,000 active. AID 602399; in the data active = inhibition above about 26%
PP1 inh – PP1-alpha (human) inhibition in PP5 counter-screen. P62136. purified PP1alpha, OMFP fluorescence. inhibition, % at 6.7 µM. 0.9% of 320,000 active;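 active = inhibition above the mean inhibition of all tested compounds plus 3 SD, computed separately for each screening campaign, cut at about 15% in these data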
Target sequence (P62136 whole entry, looked up): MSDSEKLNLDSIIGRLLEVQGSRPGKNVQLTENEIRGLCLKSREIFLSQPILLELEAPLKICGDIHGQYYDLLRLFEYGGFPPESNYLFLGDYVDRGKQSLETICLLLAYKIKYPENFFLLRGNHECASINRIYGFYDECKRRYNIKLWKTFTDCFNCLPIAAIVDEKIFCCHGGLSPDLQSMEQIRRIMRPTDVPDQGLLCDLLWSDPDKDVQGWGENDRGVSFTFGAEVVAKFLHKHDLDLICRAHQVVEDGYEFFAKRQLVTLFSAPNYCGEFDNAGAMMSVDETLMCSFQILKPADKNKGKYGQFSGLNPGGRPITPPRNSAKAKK
B2AR ag CP1 – agonists of human beta-2 adrenergic receptor; shares compounds with Beta2AR agonist; Am2.2-beta2AR cells, FAP surface receptor, flow cytometry; hits give low values; percent response (surface receptor), % at 10 µM; 25% of 1,100 active;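 active = surface receptor percent response at or below 58%, roughly 3 SD from nonfluorescent compounds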
FAP fluor counter – fluorescence artifact in beta-2AR agonist FAP counterscreen; shares compounds with Beta2AR agonist; Am2.2 cells, FAP fluorogen flow cytometry; hits give low values; calls only at 10 µM; 1,100 tested, under 10 active; AID 588765;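 active = percent response below a set limit in fluorescence channel 1 and below 50% in channel 8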
Active calls of the source: *; i = inactive; / = no result shown. Rows were chosen to be rich in hits. Some 2.9% of all compounds tested hit in one or more screens of this group.

SMILES	Granule exo inh	GRK2 aptamer HTS	Beta2AR agonist	NadD inh	PP1 inh	B2AR ag CP1	FAP fluor counter
COc1cc(-c2cc(N)n(S(=O)(=O)c3ccccc3)n2)cc(OC)c1OC	7	1	62*	2	3	98	i
CCc1cc(C(=O)N/N=C/c2ccc(O)cc2)c2ccccc2n1	-8	0	-5	0	-1	/	/
C/C(=N\NC(=O)CCc1c[nH]c2ccccc12)c1cccc([N+](=O)[O-])c1	-8	1	-6	-5	-2	/	/
CC(Oc1ccc(Cl)cc1Cl)c1nc(-c2ccc(NC(=O)c3ccccn3)cc2)no1 (centres undefined)	-1	1	82*	-12	-3	9.7*	i
Cc1ccc(NC(=O)c2cncc(Br)c2)c(O)c1	-3	14	7	-2	-2	/	/
C#CCOCCOCCOCCNc1nc(N2CCN(C(=O)[C@H](CCCCN)n3cc(CC(C)O)nn3)CC2)nc(N2CCN(C(=O)[C@H](Cc3ccc(O)cc3)n3cc(CCO)nn3)CC2)n1 (some centres undefined)	-2	/	7	-6	/	/	/
N#Cc1cc([N+](=O)[O-])c(-n2nnc3ccccc32)c([N+](=O)[O-])c1	0	3	55*	5	-2	103	i
Cc1ccc(/C(=N/Nc2ncnc3ccccc23)C(=O)O)cc1	7	1	2	2	6	94	i
Cc1cc(C(=O)COC(=O)CNS(=O)(=O)c2ccc3ccccc3c2)c(C)n1-c1ccccc1	4	4	47*	0	13	98	i
COc1ccc(CCNC(=O)CCS(=O)(=O)Cc2ccccc2C)cc1OC	0	1	-3	-2	-1	/	/
Cc1nc(C(F)(F)F)c(C(=O)O)cc1-c1nc(-c2ccccc2)cs1	-4	0	0	-8	-3	/	/
O=C(NCc1ccccc1)C1CC(=O)N(C2CCCCC2)C1 (centres undefined)	1	0	1	2	-2	/	/
O=C(Oc1c(CN2CCOCC2)cc(Cl)c2cccnc12)c1ccccc1Cl	-1	0	4	-7	8	113	i
CCCCC(=O)NCCc1ccc(S(N)(=O)=O)cc1	-3	6	-1	-5	-2	/	/
NC(=S)N=Nc1c(O)n(Cc2ccc(F)cc2)c2ccccc12	-8	0	-3	5	0	102	i
CC1CC(C)CN(S(=O)(=O)c2ccc(C(=O)NCCCn3ccnc3)cc2)C1 (centres undefined)	4	0	55*	-1	6	106	i
CC(C)c1nc2oc3c(NCCO)ncnc3c2c2c1COC(C)(C)C2	-1	3	5	-6	-1	114	i
Cc1ccc(C(=O)c2cc([N+](=O)[O-])ccc2N2CCCCC2)c(C)c1	10	2	61*	-2	4	41*	i
Cc1ccc(N(CC(=O)NC2CCCC2)C(=O)CCC(=O)Nc2nccs2)c(C)c1	-2	0	-1	1	-4	/	/
COc1ccc(/C=C2\CCc3ccccc3C2=O)cc1OC	6	0	-1	-8	-3	/	/
COc1ccc(/C=C2\CC/C(=C\c3ccc(OC)c(OC)c3)C2=O)cc1OC	1	1	6	-7	3	/	/
COc1cccc(NC(=O)C(c2ccccc2)N2CCCCC2)c1 (centres undefined)	1	1	-1	-5	1	105	i
COc1ccc(C(C)=O)cc1COc1ccc(Cl)cc1Cl	0	0	50*	-2	0	56*	i
NC(=S)n1[nH]c(-c2ccc([N+](=O)[O-])cc2)c(N=Nc2ccc(Cl)cc2)c1=O	20	/	2	68*	/	103	i
CC(O)CNc1nc2ccccc2n1CC(=O)NC12CC3CC(CC(C3)C1)C2 (centres undefined)	5	0	-6	-6	-6	/	/
SMILES	Granule exo inh	GRK2 aptamer HTS	Beta2AR agonist	NadD inh	PP1 inh	B2AR ag CP1	FAP fluor counter
COc1ccc(C(=O)NCc2ccc3c(c2)OCO3)cc1	-3	1	1	-5	-4	/	/
COc1cc(-c2cccs2)cc(=O)c2c(C)oc(C)c12	-1	0	-12	10	3	112	i
CCN(CC)C(=O)Cn1cc(SCC(=O)NC2CCCCC2)c2ccccc21	-4	/	/	-1	/	/	/
COc1ccc(C)cc1NC(=O)NNC(=O)C(C)Oc1ccc([N+](=O)[O-])cc1 (centres undefined)	3	3	-2	-1	-5	/	/
S=c1[nH]nc(-c2cc(-c3ccccc3)n[nH]2)n1/N=C/c1ccccc1	3	0	-2	9	-1	/	/
Cc1csc(NC(=O)CCc2c(C)nc3cc(-c4ccc(Cl)cc4)nn3c2C)n1	0	1	63*	6	-1	69	i
O=C(Nc1ccc2nc(SCc3ccc(Cl)cc3)sc2c1)c1ccccc1C(=O)N1CCOCC1	4	0	107*	-4	0	17*	i
CN1CCN(CCc2nc3cc(NC(=O)COc4ccccc4)ccc3n2C)CC1	-3	0	-17	-1	-5	129	i
Cc1ccc(NC(=O)C(c2ccccc2)c2ccccc2)c(O)c1	-6	1	48*	0	1	104	i
CCCNC(C)C(=O)Nc1ccccc1C (centres undefined)	3	0	-3	-3	1	115	i
Cc1cc(S(=O)(=O)N2CCCC2)ccc1OCC(=O)Nc1ccc(C(N)=O)cc1	-2	2	2	-2	1	113	i
O=C(NCC(c1ccco1)N1CCCCC1)c1cccc(S(=O)(=O)Nc2ccc(F)cc2)c1 (centres undefined)	-2	/	2	-3	/	/	/
COc1cccc(C(=O)Nc2cccc(-c3ccc4nncn4n3)c2)c1OC	0	17	7	-3	-1	/	/
NC(=S)Nc1cccc2cccnc12	25	0	-1	-9	-5	/	/
Cc1ccc2[nH]c3c(c2c1)CN(C(C)C)CC3	14	0	2	-4	0	/	/
COCCCN(C(=O)c1ccco1)c1nc(-c2ccc(OC)cc2)cs1	1	4	6	-3	-3	/	/
CNCC[C@H](Oc1cccc2ccccc12)c1cccs1	42	0	50*	0	3	102	i
COc1ccc(-n2c(SCC(N)=O)nnc2-c2ccc(NS(=O)(=O)c3ccc(C)cc3)cc2)cc1	2	1	55*	7	1	106	i
CC1CCc2[nH]nc(C(=O)O)c2C1 (centres undefined)	-1	0	8	-6	-5	/	/
CC1CCC(NC(=O)CCS(=O)(=O)c2ccc3c(c2)CCN3C(=O)C2CC2)CC1 (centres undefined)	-4	2	105*	-4	0	18*	i
Cc1ccc(NC(=O)CSc2ccc3nnc(CCNC(=O)c4ccccc4)n3n2)c(C)c1	2	0	62*	2	0	111	i

Bioassay records as filed in PubChem.
